# PubChem BioAssay AID1347165 (National Center for Advancing Translational Sciences (NCATS), 2019)
# In all, about 220,000 compounds went through this assay and about 5,700 (2.6%) were called active. Roughly 18% stayed inconclusive and do not appear here. Shown is part of a subset that was picked to be rich in actives. Unmarked numbers belong to inactive results. Calls come from the whole dose curve; as a rule, active = well fitted inhibition curve with a large enough effect; inconclusive = small, poorly fitted or top-dose-only effect; inactive = no such curve, though single readings can be large or run the other way.
# Target: Lysine-specific demethylase 5B (Homo sapiens) (UniProt Q9UGL1)
# Sequence (Q9UGL1 whole entry, looked up): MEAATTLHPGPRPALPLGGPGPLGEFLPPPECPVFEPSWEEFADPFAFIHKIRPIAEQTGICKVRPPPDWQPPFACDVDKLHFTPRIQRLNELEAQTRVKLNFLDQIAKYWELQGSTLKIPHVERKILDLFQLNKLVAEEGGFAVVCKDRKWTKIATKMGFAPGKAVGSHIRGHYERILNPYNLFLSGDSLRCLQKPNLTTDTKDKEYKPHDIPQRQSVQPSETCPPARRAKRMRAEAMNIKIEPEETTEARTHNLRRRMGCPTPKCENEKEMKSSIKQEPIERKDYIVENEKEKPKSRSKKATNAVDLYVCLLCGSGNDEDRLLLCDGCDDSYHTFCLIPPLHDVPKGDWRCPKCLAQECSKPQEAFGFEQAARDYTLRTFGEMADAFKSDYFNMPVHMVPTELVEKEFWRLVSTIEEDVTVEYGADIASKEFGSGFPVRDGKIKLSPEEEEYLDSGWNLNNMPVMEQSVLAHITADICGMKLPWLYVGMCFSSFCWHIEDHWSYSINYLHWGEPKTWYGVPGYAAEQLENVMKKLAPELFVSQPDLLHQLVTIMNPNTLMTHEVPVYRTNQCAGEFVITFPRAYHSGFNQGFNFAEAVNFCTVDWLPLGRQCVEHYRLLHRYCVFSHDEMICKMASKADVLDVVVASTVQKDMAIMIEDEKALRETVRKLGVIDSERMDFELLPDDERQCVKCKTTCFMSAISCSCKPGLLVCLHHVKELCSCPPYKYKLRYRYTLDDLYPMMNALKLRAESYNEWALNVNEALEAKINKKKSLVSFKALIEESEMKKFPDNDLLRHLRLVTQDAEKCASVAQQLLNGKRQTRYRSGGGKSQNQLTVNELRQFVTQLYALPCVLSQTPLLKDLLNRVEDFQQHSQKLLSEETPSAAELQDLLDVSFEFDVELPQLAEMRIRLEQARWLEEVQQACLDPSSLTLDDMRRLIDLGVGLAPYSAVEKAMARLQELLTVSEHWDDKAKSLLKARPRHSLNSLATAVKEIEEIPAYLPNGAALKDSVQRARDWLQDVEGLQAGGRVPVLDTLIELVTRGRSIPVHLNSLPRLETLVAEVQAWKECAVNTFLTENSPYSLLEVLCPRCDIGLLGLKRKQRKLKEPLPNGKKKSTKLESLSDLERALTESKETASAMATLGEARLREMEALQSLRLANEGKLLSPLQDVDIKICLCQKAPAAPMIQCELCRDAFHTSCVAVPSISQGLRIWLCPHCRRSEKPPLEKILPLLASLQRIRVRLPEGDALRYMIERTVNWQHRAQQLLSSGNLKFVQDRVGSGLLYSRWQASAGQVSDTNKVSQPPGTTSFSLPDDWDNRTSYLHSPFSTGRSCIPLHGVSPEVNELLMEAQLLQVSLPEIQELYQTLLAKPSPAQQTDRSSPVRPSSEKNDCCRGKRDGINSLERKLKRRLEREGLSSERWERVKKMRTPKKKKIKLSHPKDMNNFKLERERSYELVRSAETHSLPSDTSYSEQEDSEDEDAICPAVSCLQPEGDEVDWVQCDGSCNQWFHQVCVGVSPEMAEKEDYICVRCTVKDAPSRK
# Test: Primary screen for KDM5B Histone Demethylases FDH-coupled qHTS; note: nearly all actives have a fitted effect of over 70% in size; for activity change, negative = inhibition: 0% is about no effect
# Details: FDH-coupled NADH fluorescence (FDH is formaldehyde dehydrogenase); series mostly up to 57.7 µM; activity change, negative = inhibition: at the top concentration
# How it was run: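 Compound dilutions met 200 nM (final) KDM5BΔAP for 10 min at room temperature before substrate addition. The substrate mix held 12.5 µM H3K4me3 with cofactors 25 µM α-ketoglutarate and 50 µM Fe²⁺. NADH signal gain over 30 min defined activity.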
# Potency is the fitted concentration of half-maximal effect.
SMILES,"activity change, negative = inhibition",Potency
C=CCNC(=O)N1CC[C@@H](CC(=O)O)[C@@H](CC2=NCCc3ccc(C)cc32)C1,-15.8% [at 86.2 µM],–
Cc1ccccc1C(=O)NCc1nnc2ccc(-c3ccccc3)nn12,–,31.6 µM (active)
O=C(N[C@@H]1CN(c2ccncn2)C[C@H]1CO)C1CCCC1,12%,–
Cc1cc(C(=O)NCCc2ccc(Cl)cc2)c(C)o1,-33.8%,–
C[S+](=O)([O-])c1cccc(-c2ncc3c(n2)OCCN(Cc2ccc(F)cc2F)C3=O)c1,14%,–
Oc1ccc(-c2nc(-c3ccccc3F)cs2)cc1,-17.7%,–
COc1ccc(NC(=O)C2(C)CN(C)Cc3ccc(Nc4cccc(OC)c4)nc32)cc1 (centres undefined),–,14.1 µM (active)
O=C(N[C@@H]1CCOC[C@H]1Oc1ccccn1)c1cc(C2CC2)no1,30.4%,–
C=CCOC/C=C/C#CCN(CC=C)Cc1ccc(OC)cc1OC,14.3%,–
Cc1ccc(CNC(=O)c2nn(C)c(=O)c3ccccc23)cc1,-8.52%,–
N#Cc1cccc(C2CCN(C(=O)C3CCN(C(=O)C4CC4)CC3)CC2)c1,-1.85%,–
O=c1oc2ccc(F)cc2cc1S(=O)(=O)N1CCCCCC1,8.94%,–
Cc1cn2nc(C(=O)NCC(C)c3ccccc3)cc2c(N2CCCC2)n1 (centres undefined),-1660%,–
COc1ccc(CNC(=O)c2cccc3c2CCN3C(=O)c2ccc(F)cc2)cc1OC,-17.8%,–
Nc1nc(CCCNC(=O)C2NCCc3[nH]cnc32)cs1 (centres undefined),–,25.1 µM (active)
COc1ccc(-c2ccc3ncn(C4CC4)c(=O)c3n2)cn1,–,39.8 µM (active)
COc1ccc2cc(C(=O)N3C[C@@H](Oc4ccccc4)C[C@H]3C(=O)N3CCOCC3)[nH]c2c1,–,28.2 µM (active)
Cc1cc(NC(=O)COc2c(CO)cc(F)cc2CO)ccc1Br,-18.6%,–
COc1ccc(C(=O)Nc2oc3ccc(Cl)cc3c(=O)c2-c2cc(OC)c(OC)c(OC)c2)cc1,0.542%,–
CCn1ccnc1CN(C)C1CCCN(CCc2ccccc2)C1 (centres undefined),-0.558%,–
CCN(CC)S(=O)(=O)c1ccc(-c2csc(-c3cccc(OC)c3OC)n2)cc1,6.59%,–
CSc1ccc(-c2ccc(C=O)cc2)cc1,–,10 µM (active)
COc1cccc(-c2ncc3c(n2)OCCN(Cc2ccc(F)cc2F)C3=O)c1OC,-12.7% [at 86.2 µM],–
COCCn1c(C)nnc1-c1cc(-c2cccc(F)c2)ccn1,5.49% [at 86.2 µM],–
Cc1noc(C)c1-c1cc(-c2cncnc2)cn2cncc12,-16.6% [at 115 µM],–

SMILES,"activity change, negative = inhibition",Potency
CCc1cccc(CC)c1NC(=O)C(C)Sc1ccc(C)cc1 (centres undefined),12.7%,–
CNC(=O)[C@@H]1CN(C(=O)Cc2cccnc2)C[C@H]1COC,-8.75%,–
N#C/C(=C\c1ccc(-c2cc(Cl)ccc2Cl)o1)c1nc2ccccc2[nH]1,13.2%,–
O=C(Nc1cccnc1)c1ccc2c(c1)OCCN(c1ccccc1)C2,-25.6% [at 86.2 µM],–
COc1ccc2[nH]c(C(=O)N3C[C@@H](Oc4ccccc4)C[C@H]3C(=O)N3CCCC3)cc2c1,-929%,–
Cc1ccc(-n2c(SC(C)C(=O)c3ccc(F)c(F)c3)nnc2N2CCOCC2)cc1 (centres undefined),16.4%,–
OCCCSc1nnc(-c2c[nH]c3ccccc23)n1C1CC1,-11.7%,–
CCCC1(CCC)NC(=O)N(Cc2ncc(-c3ccccc3)o2)C1=O,-8.25%,–
Fc1ccc(CNC[C@H]2Cn3c(-c4ccc5c(c4)OCCO5)cnc3CO2)cc1,-24.6% [at 86.2 µM],–
Cc1cn2nc(C(=O)Nc3ccc(F)cc3C)cc2c(N(C)Cc2ccccc2)n1,–,20 µM (active)
COc1ccc(-c2cc(N3CCC(NC(=O)c4ccc5c(c4)OCO5)CC3)n[nH]2)cc1,-11.3%,–
CCOc1cc(C2CC(=O)NC(SCC(=O)OC)=C2C#N)ccc1O (centres undefined),-15.6%,–
O=C(NC1CCCCC1)c1ccc2c(c1)N(Cc1ccc(Cl)cc1)C(=O)c1ccccc1S2=O (centres undefined),-4.14%,–
CN(C)c1cccc(-c2cnc(Nc3ccc(N4CCOCC4)cc3)c3c2CCO3)c1,–,35.5 µM (active)
CCOc1cccc(CN2CCC3(CC2)CN(C)CC3COC)c1 (centres undefined),–,14.1 µM (active)
COc1ccc(C(=O)OCC(=O)NCCCc2ccccc2)cc1OC,31.7%,–
COc1ccc(-c2c3c(=O)n(C)c(=O)n(C)c3c3n2C(C)(C)COC3c2cccc(OC)c2)cc1 (centres undefined),9.3%,–
Cc1cc(C)cc(-c2nnc(SCC(=O)N3CCCC(C)C3)o2)c1 (centres undefined),17%,–
Nc1cc(OCC(F)(F)F)cc(OCC(F)(F)C(F)F)c1,8.06%,–
O=C(Cc1cccn1-c1ccccc1)N1CCOCC1,-6.08%,–
COc1cccc(CNC(=O)N2CCN(Cc3ccc(Br)s3)CC2)c1,1.67%,–
N[C@@H]1CC[C@H](C(=O)N2CCN(CCCOc3ccc(F)cc3)CC2)C1,-4.43%,–
Cc1c(C(=O)N(Cc2nc3ccccc3c(=O)[nH]2)C(C)C)oc2ccc(Cl)cc12,-4.06%,–
CCC(=O)Nc1cc(C(=O)NCc2ccc(N3CCOCC3)cc2)c2ccc(C)nc2c1,–,14.1 µM (active)
